Test results published in PubChem BioAssay (EPA / NIEHS).
Records with an inconclusive call do not appear. The source made the active and inactive calls. How the source made its calls, unless noted: active means hit-call score of the fitted dose curve at least 0.9, where 1 is the maximum; inactive means score below 0.9.

Legend:
[1] = read-out: Monokine induced gamma interferon (MIG), CXCL9 (gene 4283); test: BSK_3C_MIG: BioMAP Diversity Plus: 3C Assay for Monokine induced gamma interferon (MIG) Biomarker Activity (AID 2283021); settings: primary human endothelial cells (HUVEC); actives raise or lower the signal;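 on AC50: MIG protein level measured by immunoassay in the treated endothelial cultures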
Summary of the method: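 ELISA measurement of MIG in human umbilical vein endothelial cells 24 h after treatment. Cytotoxicity tracked by SRB staining in parallel cultures; gain or loss of signal fitted relative to DMSO.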

[2] = biological target: human Vitamin D Receptor (VDR), VDR (gene 7421) (UniProt P11473); test: ATG_VDR_TRANS: Attagene TRANS-FACTORIAL HepG2 Assay for human Vitamin D Receptor (VDR) (AID 2283022; active means hit-call score of the fitted dose curve at least 0.9, where 1 is the maximum)
Chain of human Vitamin D Receptor (VDR), VDR (gene 7421) (P11473 whole entry, looked up, the tested form may be a part): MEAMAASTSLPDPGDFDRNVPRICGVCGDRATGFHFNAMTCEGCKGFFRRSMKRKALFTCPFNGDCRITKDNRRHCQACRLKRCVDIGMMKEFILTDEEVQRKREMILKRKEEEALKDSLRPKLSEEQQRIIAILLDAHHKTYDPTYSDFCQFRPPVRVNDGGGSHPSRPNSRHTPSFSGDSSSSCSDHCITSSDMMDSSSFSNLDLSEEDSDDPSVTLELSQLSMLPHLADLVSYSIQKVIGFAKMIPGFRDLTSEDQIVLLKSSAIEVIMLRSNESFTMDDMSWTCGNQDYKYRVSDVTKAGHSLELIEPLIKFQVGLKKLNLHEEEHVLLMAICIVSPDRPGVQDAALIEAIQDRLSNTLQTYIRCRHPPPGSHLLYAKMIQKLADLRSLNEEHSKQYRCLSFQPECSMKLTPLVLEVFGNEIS
Summary of the method: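 Steps: transfect HepG2 with GAL4-UAS-driven reporter constructs; dose compounds 24 h; isolate RNA, reverse-transcribe, PCR-amplify with 6-FAM-labelled primer extension and HpaI digestion; quantify fragments by capillary electrophoresis relative to DMSO.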

[3] = BSK_3C_SRB: Viability Assessment in the BioMAP Diversity Plus: 3C Assay (AID 2283023); settings: primary human endothelial cells (HUVEC);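 further: fitted both ways against DMSO so a hit may be signal rise or drop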
Summary of the method: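 Absorbance at 560 nm of sulforhodamine B-stained (0.1%) total protein served as a cytotoxicity readout in human umbilical vein endothelial cells, 24 h after chemical treatment. Signal was fitted bidirectionally relative to DMSO.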

[4] = read-out: Matrix Metallopeptidase 1 (MMP1), MMP1 (gene 4312); test: BSK_BE3C_MMP1: BioMAP Diversity Plus: BE3C Assay for Matrix Metallopeptidase 1 (MMP1) Biomarker Activity (AID 2283024); settings: primary human bronchial epithelial cells; actives raise or lower the signal
Summary of the method: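 ELISA measurement of MMP-1 after 24 h compound exposure of primary human bronchial epithelial cells. Changes in either direction fitted relative to DMSO; parallel SRB staining checked overt cytotoxicity.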

[5] = BSK_3C_Vis: BioMAP Diversity Plus: 3C Assay for Morphology Visualization (AID 2283025); settings: primary human endothelial cells (HUVEC);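 further: fitted both ways so gain or loss versus DMSO counts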;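 on AC50: light microscopy image of cell morphology used as background control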
Summary of the method: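 Light-microscopy visualization of HUVEC cultures at 24 h post-treatment, with DMSO as baseline for bidirectional fitting.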

[6] = read-out: Pselectin, SELP (gene 6403); test: BSK_4H_Pselectin: BioMAP Diversity Plus: 4H Assay for Pselectin Biomarker Activity (AID 2283026); settings: primary human endothelial cells (HUVEC); actives raise or lower the signal
Summary of the method: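 ELISA of surface P-selectin on HUVEC, 24 h after dosing, with parallel SRB staining (0.1% after 10% TCA fixation, 560 nm) for overt cytotoxicity. Activity fitted in both directions relative to DMSO.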

[7] = BSK_4H_SRB: Viability Assessment in the BioMAP Diversity Plus: 4H Assay (AID 2283027); settings: primary human endothelial cells (HUVEC);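 further: cells exposed to compound for 24 h before staining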;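 on AC50: curves fitted both ways versus DMSO so AC50 may be loss or gain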
Summary of the method: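 Cytotoxicity read-out in primary human endothelial cells: after 24 h compound exposure, cells were TCA-fixed (10%), stained with 0.1% SRB and absorbance taken at 560 nm. Values fitted in both directions relative to DMSO.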

[8] = BSK_BE3C_SRB: Viability Assessment in the BioMAP Diversity Plus: BE3C Assay (AID 2283028); settings: primary human bronchial epithelial cells;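 on AC50: fitted both ways so AC50 may mark signal gain or loss versus DMSO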
Summary of the method: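 Cells (human bronchial epithelial, primary) are treated with chemicals, and after 24 h the parallel cultures are fixed in 10% TCA. These are then stained with 0.1% SRB and read at 560 nm. Gain or loss of signal is fitted relative to DMSO.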

[9] = read-out: Thrombomodulin, THBD (gene 7056); test: BSK_3C_Thrombomodulin: BioMAP Diversity Plus: 3C Assay for Thrombomodulin Biomarker Activity (AID 2283029); settings: primary human endothelial cells (HUVEC); actives raise or lower the signal
Summary of the method: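 ELISA measurement of thrombomodulin on HUVEC surface 24 h after chemical dosing; activity fitted in both directions relative to DMSO vehicle.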

[10] = read-out: Urokinase-type plasminogen activator receptor (uPAR), PLAUR (gene 5329); test: BSK_4H_uPAR: BioMAP Diversity Plus: 4H Assay for Urokinase-type plasminogen activator receptor (uPAR) Biomarker Activity (AID 2283030); settings: primary human endothelial cells (HUVEC); actives raise or lower the signal
Summary of the method: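 Cell-surface uPAR ELISA signal, measured 24 h after dosing human umbilical vein endothelial cells, was analyzed with bidirectional fitting relative to DMSO. Parallel SRB staining of total protein tracked overt cytotoxicity.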

[11] = read-out: Vascular cell adhesion molecule 1 (VCAM1), VCAM1 (gene 7412); test: BSK_4H_VCAM1: BioMAP Diversity Plus: 4H Assay for Vascular cell adhesion molecule 1 (VCAM1) Biomarker Activity (AID 2283033); settings: primary human endothelial cells (HUVEC); actives raise or lower the signal
Summary of the method: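 VCAM-1 ELISA read 24 h after chemical dosing of HUVEC in the BioMAP 4H system, with gain or loss of signal fitted relative to DMSO. Parallel SRB staining (560 nm) checked overt cytotoxicity.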

[12] = read-out: Interferon-gamma inducible Protein 10 (IP10), CXCL10 (gene 3627); test: BSK_BE3C_IP10: BioMAP Diversity Plus: BE3C Assay for Interferon-gamma inducible Protein 10 (IP10) Biomarker Activity (AID 2283034); settings: primary human bronchial epithelial cells; actives raise or lower the signal
Summary of the method: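 IP-10 quantified by ELISA in human primary bronchial epithelial cell cultures at 24 hours post-dosing. Gain or loss of signal fitted relative to DMSO; parallel SRB staining assessed overt cytotoxicity.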

[13] = read-out: Monokine induced gamma interferon (MIG), CXCL9 (gene 4283); test: BSK_BE3C_MIG: BioMAP Diversity Plus: BE3C Assay for Monokine induced gamma interferon (MIG) Biomarker Activity (AID 2283035); settings: primary human bronchial epithelial cells; actives raise or lower the signal
Summary of the method: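 ELISA quantified MIG after 24 h exposure of primary bronchial epithelial cultures, analysed in both directions relative to DMSO. Cytotoxicity tracked in parallel cultures by sulforhodamine B staining.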

[14] = read-out: Transforming growth factor beta 1 (TGFb1), TGFB1 (gene 7040); test: BSK_BE3C_TGFb1: BioMAP Diversity Plus: BE3C Assay for Transforming growth factor beta 1 (TGFb1) Biomarker Activity (AID 2283036); settings: primary human bronchial epithelial cells; actives raise or lower the signal
Summary of the method: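 ELISA readout of TGF-b1 from human lung bronchial epithelial primary cells, taken 24 h post-treatment. Gain or loss of signal fitted relative to DMSO baseline, with parallel SRB staining for overt cytotoxicity.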

[15] = read-out: Plasminogen activator inhibitor-1 (PAI1), SERPINE1 (gene 5054); test: BSK_BE3C_PAI1: BioMAP Diversity Plus: BE3C Assay for Plasminogen activator inhibitor-1 (PAI1) Biomarker Activity (AID 2283037); settings: primary human bronchial epithelial cells; actives raise or lower the signal
Summary of the method: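 PAI-1 was measured by ELISA in human primary bronchial epithelial cultures 24 h after chemical dosing, with cytotoxicity checked by SRB total-protein staining in parallel cultures. Activity was fitted in both directions relative to DMSO.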

[16] = read-out: urokinase plasminogen activator (uPA), PLAU (gene 5328); test: BSK_BE3C_uPA: BioMAP Diversity Plus: BE3C Assay for urokinase plasminogen activator (uPA) Biomarker Activity (AID 2283038); settings: primary human bronchial epithelial cells; actives raise or lower the signal
Summary of the method: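 Bronchial epithelial cells (human, primary); chemical 24 h; uPA by ELISA; bidirectional fit vs DMSO. SRB (0.1%, after 10% TCA fixation, 560 nm) in parallel cultures for cytotoxicity.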

[17] = read-out: Urokinase-type plasminogen activator receptor (uPAR), PLAUR (gene 5329); test: BSK_BE3C_uPAR: BioMAP Diversity Plus: BE3C Assay for Urokinase-type plasminogen activator receptor (uPAR) Biomarker Activity (AID 2283039); settings: primary human bronchial epithelial cells; actives raise or lower the signal
Summary of the method: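 uPAR levels were measured by ELISA after 24 h compound treatment of primary human bronchial epithelial cells, fitted in both directions relative to DMSO. Parallel SRB staining served as the cytotoxicity read-out.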

[18] = read-out: Interleukin-6 (IL6), IL6 (gene 3569); test: BSK_CASM3C_IL6: BioMAP Diversity Plus: CASM3C Assay for Interleukin-6 (IL6) Biomarker Activity for (AID 2283040); settings: primary human coronary artery smooth muscle cells; actives raise or lower the signal
[19] = read-out: Tissue plasminogen activator (tPA), PLAT (gene 5327); test: BSK_BE3C_tPA: BioMAP Diversity Plus: BE3C Assay for Tissue plasminogen activator (tPA) Biomarker Activity (AID 2283041); settings: primary human bronchial epithelial cells; actives raise or lower the signal
Summary of the method: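 tPA measured by ELISA 24 h after dosing human primary bronchial epithelial cells (BE3C system). Changes in either direction were fitted against DMSO. Parallel cultures were stained with SRB to flag overt cytotoxicity.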

[20] = read-out: Interleukin-8 (IL8), CXCL8 (gene 3576); test: BSK_CASM3C_IL8: BioMAP Diversity Plus: CASM3C Assay for Interleukin-8 (IL8) Biomarker Activity (AID 2283042); settings: primary human coronary artery smooth muscle cells; actives raise or lower the signal;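 further: IL-8 protein level quantified by ELISA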

Measured: AC50

CCCCCCCCCCCCCCCC[N+](C)(C)CC
inactive: [2] | [10]
active: [1] 4050 nM | [3] 697 nM | [4] 3200 nM | [5] 533 nM | [6] 6200 nM | [7] 1570 nM | [8] 5120 nM | [9] 2350 nM | [11] 1900 nM | [12] 2190 nM | [13] 9570 nM | [14] 599 nM | [15] 10400 nM | [16] 2250 nM | [17] 2080 nM | [18] 4500 nM | [19] 797 nM | [20] 5980 nM

CCOc1nc(F)cc2nc(S(=O)(=O)Nc3c(Cl)cccc3C(=O)OC)nn12
inactive: all assays above

N#[N+]c1ccc2c(S(=O)(=O)[O-])cccc2c1O
inactive: all assays above

CCCCCCCCc1ccc(Nc2ccc(CCCCCCCC)cc2)cc1
inactive: all assays above

O=Nc1ccc(O)cc1
not listed: [2]
inactive: all other assays above
